Results filed as inconclusive are left out. Active and inactive are the calls of the source. Unless noted, calls come from the whole dose curve; as a rule, active = well fitted curve in the direction sought with a large enough effect in the repeat runs; inconclusive = weak or mixed curves; inactive = no such curve, though single readings can be large; an effect the other way counts as inactive or inconclusive.
Key:
[1] = target: Thyrotropin receptor (Homo sapiens) (UniProt P16473); experiment: qHTS assay to identify small molecule agonists of the thyroid stimulating hormone receptor (TSHR) signaling pathway (AID 1224843; calls by dose curve; note: nearly all actives have a fitted effect of over 45% in size)
Outline: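 Compounds are titrated over 15 concentrations, in triplicate, onto TSHR-HEK293 cells seeded at 800/well. Plates sit 30 min at room temperature before cAMP-d2 and anti-cAMP cryptate are added; signal is read after a further hour.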

[2] = qHTS assay to identify small molecule agonists of the hypoxia (HIF-1) signaling pathway - cell viability counter screen (AID 1224844; calls by dose curve; note: nearly all actives have a fitted effect of over 50% in size; note: potency is the fitted concentration of half-maximal effect)
Outline: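 Cytotoxicity measured by CellTiter-Glo ATP luminescence in the wells also read for beta-lactamase signal. Cells were HRE-bla ME-180 (2,000/well, 0.5% dialyzed FBS), exposed to compounds for 17 h at 37C.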

[3] = qHTS assay to identify small molecule agonists of H2AX (AID 1224845; active = well fitted activation curve with a large enough effect in the signal ratio in the repeat runs, not every such curve was filed as active; the % refers to the signal ratio)
Outline: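 Wild-type CHO-K1 cells plated overnight, then exposed 3 hr at 37C to compounds at 15 concentrations (0.76% DMSO). Lysed, then HTRF anti-pH2AX(S139)-cryptate/anti-H2AX-d2 detection after 24 hr at room temperature; emissions 665 and 620 nm.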

[4] = qHTS assay to identify small molecule agonists of the hypoxia (HIF-1) signaling pathway (AID 1224846; active = well fitted activation curve with a large enough effect in the signal ratio in the repeat runs, not every such curve was filed as active; the % refers to the signal ratio)
Outline: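 Compounds added to ME-180 cells carrying hypoxia-response-element beta-lactamase reporter (0.5% dialyzed FBS, 5 h preplating), 17 h at 37C; agonist activity detected by CCF4-AM B/G FRET read-out.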

[5] = qHTS assay to identify small molecule agonists of H2AX - cell viability counter screen (AID 1224847; calls by dose curve; note: top concentration of the series differs between compounds; nearly all actives have a fitted effect of over 30% in size)
Outline: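 CHO-K1 cells plated overnight at 37C, then exposed 3 h at 37C to compounds at 15 concentrations (0.76% DMSO final). Viability by CellTiter-Glo luminescence after 30 min at room temperature.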

[6] = qHTS assay to identify small molecule agonists of the estrogen related receptor (ERR) signaling pathway from Tox21 library (AID 1224849; calls by dose curve; note: nearly all actives have a fitted effect of over 15% in size); conditions: ERR reporter cell line, ONE-Glo luciferase, 18 h; at 92.4 µM (top of the series) unless noted
Outline: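 Luminescent agonist read-out (One-Glo, 30-minute room-temperature incubation) following 18-hour compound treatment at 37 C of the ERR cell line, which had been plated 6 hours before dosing.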

[7] = qHTS RealTime-Glo MT Cell Viability Assay in HepG2 cells - 24 hour (AID 1224867); note: nearly all actives have a fitted effect of over 50% in size; note: potency is the fitted concentration of half-maximal effect
Outline: (§1)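 HepG2 cells (600/well) were dispensed with RealTime-Glo reagents, incubated 5 h at 37 °C, then treated with compounds in DMSO for up to 40 h. Nonlytic NanoLuc luminescence reflecting viable cells was read at each stated time point.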

[8] = qHTS RealTime-Glo MT Cell Viability Assay in HEK293 cells - 32 hour (AID 1224868); note: nearly all actives have a fitted effect of over 50% in size; note: potency is the fitted concentration of half-maximal effect
Outline: (§2)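 HEK293 cells seeded with NanoLuc/prosubstrate reagent, rested 5 h at 37 C, then dosed and kept at 37 C up to 40 h. Nonlytic real-time luminescence from viable cells read at 0, 8, 16, 24, 32 and 40 h.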

[9] = A CellTox Green Cytotoxicity Assay to monitor cytotoxicity in HEK293 cells - 0 hour (AID 1224869); note: nearly all actives have a fitted effect of over 50% in size
Outline: (§3)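 Fluorescence from a DNA-binding dye excluded by viable cells was measured repeatedly in the same HEK293 wells (600 cells/well) during continuous compound exposure at 37 C. Each assay gives one read point: 0, 8, 16, 24, 32 or 40 h.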

[10] = A CellTox Green Cytotoxicity Assay to monitor cytotoxicity in HEK293 cells - 40 hour (AID 1224871); note: nearly all actives have a fitted effect of over 45% in size
Outline: as §3

[11] = qHTS RealTime-Glo MT Cell Viability Assay in HepG2 cells - 8 hour (AID 1224873); note: nearly all actives have a fitted effect of over 55% in size
Outline: (§4)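 HepG2 cells mixed with RealTime-Glo MT reagents (NanoLuc plus cell-permeant prosubstrate) were seeded at 600 cells/well, incubated 5 h at 37 C/5% CO2, then pinned with compounds in DMSO; nonlytic luminescence tracked viability during 40 h treatment.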

[12] = qHTS RealTime-Glo MT Cell Viability Assay in HEK293 cells - 40 hour (AID 1224874); conditions: RealTime-Glo luminescence; max response: stronger effect = lower value; note: nearly all actives have a fitted effect of over 50% in size; note: potency is the fitted concentration of half-maximal effect
Outline: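 Luminescence, which tracks viable cell number through reduction of the prosubstrate to a NanoLuc substrate, was read over continuous 37 C culture. Cells (600/well) were premixed with reagent and rested 5 h before 23 nL of compound in DMSO was pinned.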

[13] = A CellTox Green Cytotoxicity Assay to monitor cytotoxicity in HEK293 cells - 24 hour (AID 1224875); note: nearly all actives have a fitted effect of over 45% in size
Outline: as §3

[14] = A CellTox Green Cytotoxicity Assay to monitor cytotoxicity in HepG2 cells - 16 hour (AID 1224876); note: nearly all actives have a fitted effect of over 45% in size; note: potency is the fitted concentration of half-maximal effect
Outline: (§5)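 Real-time cytotoxicity: fluorescence of a cell-impermeant cyanine dye binding DNA of dead HepG2 cells, measured repeatedly (0–40 h) during compound exposure at 37 C. Cells seeded 600/well with reagent, dosed after 5 h.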

[15] = A CellTox Green Cytotoxicity Assay to monitor cytotoxicity in HepG2 cells - 24 hour (AID 1224878); note: nearly all actives have a fitted effect of over 45% in size; note: potency is the fitted concentration of half-maximal effect
Outline: as §5

[16] = A CellTox Green Cytotoxicity Assay to monitor cytotoxicity in HepG2 cells - 40 hour (AID 1224879); note: nearly all actives have a fitted effect of over 40% in size; note: potency is the fitted concentration of half-maximal effect
Outline: as §5

[17] = qHTS RealTime-Glo MT Cell Viability Assay in HepG2 cells - 40 hour (AID 1224870); note: nearly all actives have a fitted effect of over 50% in size; note: potency is the fitted concentration of half-maximal effect
Outline: as §4

[18] = qHTS RealTime-Glo MT Cell Viability Assay in HEK293 cells - 16 hour (AID 1224872); note: nearly all actives have a fitted effect of over 50% in size; note: potency is the fitted concentration of half-maximal effect
Outline: as §2

[19] = qHTS RealTime-Glo MT Cell Viability Assay in HepG2 cells - 32 hour (AID 1224877); note: nearly all actives have a fitted effect of over 55% in size; note: potency is the fitted concentration of half-maximal effect
Outline: as §1

[20] = qHTS assay to identify small molecule antagonists of the estrogen related receptor (ERR) signaling pathway from Tox21 library (AID 1224848); note: nearly all actives have a fitted effect of over 50% in size; note: potency is the fitted concentration of half-maximal effect
Outline: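 First, 2,000 ERR cells per well were plated and held 6 h at 37 C/5% CO2. Next, compounds in DMSO were pinned in and left 18 h at 37 C. Finally, ONE-Glo was added and luminescence read after 30 min at room temperature.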
% is set by controls: 0 for no effect and ±100 for the full control effect.

Chain of Thyrotropin receptor (Homo sapiens) (P16473 whole entry, looked up): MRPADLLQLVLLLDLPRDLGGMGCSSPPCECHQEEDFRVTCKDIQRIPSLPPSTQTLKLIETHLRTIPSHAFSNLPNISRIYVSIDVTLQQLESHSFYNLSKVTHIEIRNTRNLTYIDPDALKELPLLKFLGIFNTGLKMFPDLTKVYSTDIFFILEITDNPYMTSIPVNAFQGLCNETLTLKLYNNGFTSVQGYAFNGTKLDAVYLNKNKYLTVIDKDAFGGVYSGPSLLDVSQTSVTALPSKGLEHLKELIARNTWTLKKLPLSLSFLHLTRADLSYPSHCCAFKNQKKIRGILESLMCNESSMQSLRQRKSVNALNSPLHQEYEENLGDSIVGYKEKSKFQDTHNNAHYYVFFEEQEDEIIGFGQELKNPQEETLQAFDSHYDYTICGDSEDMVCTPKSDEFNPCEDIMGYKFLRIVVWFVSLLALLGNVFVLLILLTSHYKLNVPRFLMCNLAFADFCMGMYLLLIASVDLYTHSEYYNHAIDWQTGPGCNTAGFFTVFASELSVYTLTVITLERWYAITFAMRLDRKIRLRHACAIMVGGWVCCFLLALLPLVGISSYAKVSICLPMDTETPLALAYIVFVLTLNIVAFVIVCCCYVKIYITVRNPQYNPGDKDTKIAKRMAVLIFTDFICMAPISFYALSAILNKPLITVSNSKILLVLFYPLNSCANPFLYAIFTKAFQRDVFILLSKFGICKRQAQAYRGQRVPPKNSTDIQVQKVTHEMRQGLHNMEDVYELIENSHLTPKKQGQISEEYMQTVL

COC(=O)C1=C(C)NC(C)=C(C(=O)O[C@@H]2CCCN(Cc3ccccc3)C2)[C@@H]1c1cccc([N+](=O)[O-])c1
inactive: Potency [1] | Potency [2] | Potency [3] | outcome [4] | Potency [5] | activity change, positive = activation [6] -34.6% [at 42.5 µM] | Potency [7] | Potency [8] | Potency [9] | Potency [10] | Potency [11] | max response [12] -29.2% | Potency [13] | Potency [14] | Potency [15] | Potency [16]

O=C(O)c1ccc(OCCCOc2ccc(C(=O)O)cc2)cc1
inactive: Potency [1] | Potency [2] | Potency [3] | outcome [4] | Potency [5] | activity change, positive = activation [6] 7.07% [at 42.5 µM] | Potency [7] | Potency [8] | Potency [9] | Potency [17] | Potency [10] | Potency [18] | Potency [11] | max response [12] 1.73% | Potency [13] | Potency [14] | Potency [19] | Potency [15] | Potency [16]

Cc1ccccc1N=C(N)Nc1ccccc1C
inactive: Potency [1] | Potency [2] | Potency [3] | outcome [4] | Potency [5] | Potency [20] | activity change, positive = activation [6] -3.25% | Potency [7] | Potency [8] | Potency [9] | Potency [17] | Potency [18] | Potency [11] | max response [12] -12.1% | Potency [13] | Potency [14] | Potency [19] | Potency [15] | Potency [16]

O=C1Cc2cc(Cl)ccc2N1
inactive: Potency [1] | Potency [2] | Potency [3] | outcome [4] | Potency [5] | Potency [20] | activity change, positive = activation [6] 0.547% [at 42.5 µM] | Potency [7] | Potency [8] | Potency [9] | Potency [17] | Potency [11] | Potency [13] | Potency [14] | Potency [19] | Potency [15] | Potency [16]

CC(C)C[C@H](NC(=O)[C@H](CCc1ccccc1)NC(=O)CN1CCOCC1)C(=O)N[C@@H](Cc1ccccc1)C(=O)N[C@@H](CC(C)C)C(=O)[C@@]1(C)CO1
active: Potency [2] 213 nM | Potency [20] 59.6 nM | Potency [7] 67.4 nM | Potency [8] 37.9 nM | Potency [17] 23.9 nM | Potency [12] 26.8 nM | Potency [14] 10700 nM | Potency [19] 26.8 nM | Potency [15] 268 nM | Potency [16] 16.9 nM
inactive: Potency [1] | Potency [3] | outcome [4] | Potency [5] | activity change, positive = activation [6] -67.1% [at 42.5 µM] | Potency [9] | Potency [11] | Potency [13]

Cc1[nH]cnc1CN1CCc2c(c3ccccc3n2C)C1=O
inactive: Potency [1] | Potency [2] | Potency [3] | outcome [4] | Potency [5] | Potency [20] | activity change, positive = activation [6] -18.3% [at 42.5 µM] | Potency [7] | Potency [8] | Potency [9] | Potency [17] | Potency [18] | Potency [11] | max response [12] -24.4% | Potency [13] | Potency [14] | Potency [19] | Potency [15] | Potency [16]

CC(O)c1ccccc1 (configuration not stated)
inactive: Potency [1] | Potency [2] | Potency [3] | outcome [4] | Potency [5] | Potency [20] | activity change, positive = activation [6] 5.42% | Potency [7] | Potency [8] | Potency [9] | Potency [17] | Potency [18] | Potency [11] | max response [12] 19.3% | Potency [13] | Potency [14] | Potency [19] | Potency [15] | Potency [16]

NC(=O)c1ccncc1
inactive: Potency [1] | Potency [2] | Potency [3] | outcome [4] | Potency [5] | Potency [20] | activity change, positive = activation [6] 6.51% | Potency [7] | Potency [8] | Potency [9] | Potency [17] | Potency [10] | Potency [11] | max response [12] 6.51% | Potency [13] | Potency [14] | Potency [19] | Potency [15] | Potency [16]

CC(=O)Oc1ccc([N+](=O)[O-])cc1CCl
inactive: Potency [1] | Potency [3] | outcome [4] | Potency [5] | Potency [20] | activity change, positive = activation [6] -12.3% | Potency [7] | Potency [9] | Potency [17] | Potency [10] | Potency [11] | Potency [13] | Potency [14] | Potency [19] | Potency [15] | Potency [16]
active: Potency [2] 49000 nM | Potency [8] 3890 nM | Potency [18] 6160 nM | Potency [12] 3470 nM

Cc1c(C)c2c(c(C)c1OC(=O)CCC(=O)OCCO)CC[C@@](C)(CCC[C@H](C)CCC[C@H](C)CCCC(C)C)O2
inactive: Potency [1] | Potency [2] | Potency [3] | outcome [4] | Potency [5] | activity change, positive = activation [6] -48.8% [at 42.5 µM] | Potency [7] | Potency [8] | Potency [9] | Potency [10] | Potency [18] | Potency [11] | max response [12] -18.9% | Potency [13] | Potency [14] | Potency [19] | Potency [15] | Potency [16]

c1ccc(C[n+]2cccc3ccccc32)cc1
inactive: Potency [1] | Potency [2] | Potency [3] | outcome [4] | Potency [5] | activity change, positive = activation [6] -48.3% | Potency [7] | Potency [8] | Potency [9] | Potency [10] | Potency [11] | max response [12] -28.8% | Potency [13] | Potency [14] | Potency [15] | Potency [16]

CCCCC(CC)CN (configuration not stated)
inactive: Potency [1] | Potency [2] | Potency [3] | outcome [4] | Potency [5] | activity change, positive = activation [6] 2.45% | Potency [7] | Potency [8] | Potency [9] | Potency [10] | Potency [18] | Potency [11] | max response [12] 4.35% | Potency [13] | Potency [14] | Potency [19] | Potency [15] | Potency [16]

CC(C)(O)c1ccc(CNC(=O)c2cccnc2Oc2ccc3nonc3c2)cc1
inactive: Potency [1] | Potency [2] | Potency [3] | outcome [4] | Potency [5] | activity change, positive = activation [6] -39.3% | Potency [7] | Potency [9] | Potency [17] | Potency [10] | Potency [11] | Potency [13] | Potency [14] | Potency [19] | Potency [15] | Potency [16]

O=c1[nH]c2ccc(Cl)cc2o1
inactive: Potency [1] | Potency [2] | Potency [3] | outcome [4] | Potency [5] | Potency [20] | activity change, positive = activation [6] 4.04% | Potency [7] | Potency [8] | Potency [9] | Potency [10] | Potency [11] | max response [12] -0.887% | Potency [13] | Potency [14] | Potency [19] | Potency [15] | Potency [16]
